# Screening results deposited in PubChem by Broad Institute.
# Wnt act = Wnt/beta-catenin pathway activators, primary screen, cell-based, plate reader, single point; activation, % at 9.35 µM; Wnt/beta-catenin reporter cell assay, activator; 300,000 compounds, 1.2% hits; in the data active means activation above about 30%, passing the limit was not always enough; inconclusive means no clear call, values can overlap the other calls;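 further: 0% = neutral control wells and 100% = positive control wells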
# MITF TRPM1 HTS = activators of MITF-driven TRPM1 promoter reporter, primary screen, cell-based, SK-MEL-5, luciferase, single point; 300,000 compounds, 0.75% hits; activation, % at 12.5 µM; SK-MEL-5 TRPM1-promoter luciferase, 24 h; % of positive control, neutral wells = 0;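 active means mean activation of at least 80% with every replicate also reaching 80%; inconclusive means mean reaches 80% but some replicate falls short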;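 further: 0% = neutral control wells and 100% = parthenolide positive control wells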
# HIV Env fusion = inhibitors of HIV-1 Env-driven cell-cell fusion, primary screen, HeLa-JRFL effector, CEM21 target cells, luciferase | inhibition, % at 12.3 µM | 360,000 compounds, 1.1% hits | AID 651610, 2012;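 active means mean replicate inhibition score of at least 50 and every replicate individually at or above 50; inconclusive means only one of the two criteria met; inactive means mean below 50 and not all replicates reaching 50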;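 further: 0% = plate neutral controls and 100% = maraviroc near 300 nM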
# F508del corr = F508del CFTR correction, initial screen, CFBE line, single point | CFBE cells, YFP halide quenching; stimulated with forskolin plus potentiator P3; % fluorescence drop versus neutral controls | activity (quench increase), % at 7.58 µM | 350,000 compounds, 0.36% hits | AID 720511, 2013;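 active means mean added fluorescence quench of at least 8% versus neutral control, with both replicates also reaching 8%; inconclusive means only one of the mean or replicate conditions met; inactive means mean below 8% and not both replicates reaching 8%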;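 further: cells transiently co-express mutant CFTR-F508del with the halide-sensitive YFP; corrector assay measuring rescue of mutant channel to the surface after 24 h compound exposure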
# GSIS activator = GLuc luminescence reporter in INS-1E cells, primary screen for activators of glucose-dependent secretion of insulin | INS-1E GLuc reporter insulin secretion, 2-3 h | activation, % at 16.6 µM | 370,000 compounds, 0.61% hits | AID 743287, 2014;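 active means lowest replicate activation of at least 40%, so every replicate reaches that level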;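 further: 0% = median of neutral control wells and 100% = median of IBMX positive control wells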
# * marks the source's active call; other numbers are inactive results; ? = inconclusive; nt = no result given; [ ] = dose if it differs, or a comment. Hits are enriched below; roughly 2.7% of the tested compounds scored in any of these assays.
SMILES,Wnt act,MITF TRPM1 HTS,HIV Env fusion,F508del corr,GSIS activator
O=C(Nc1ccc2c(c1)OCCO2)c1cnn(-c2ccccc2)n1,24.9,90.2*,-42.7,0.5,10.6
C(=N\Nc1ncnc2nc[nH]c12)/c1cccs1,61.4*,56.1,-13.0,0.2,0.9
COc1cccc(C(=O)Nc2ccc(NC(=O)C3CC3)cn2)c1,23.8,101.5*,-113.1,nt,nt
CC(C)COC(=O)N(C)C[C@@H]1OCc2ccccc2-c2c(n(C)c3ccccc23)C(=O)N([C@H](C)CO)C[C@@H]1C,nt,nt,48.9[16.7 µM],-0.1,10.8
O=C1[C@H](Cc2ccccc2)NCCCC[C@H](c2ccc(Cl)cc2)N1Cc1ccccc1,-10.8,-3.1,86.3*,0.1,-11.0
Cc1cc(NC(=O)COC(=O)c2oc3c(Cl)cccc3c2C)no1,1.0,-11.1,7.0,nt,64.6*
O=C1C(Cl)=C(N2CCOCC2)C(=O)N1c1cccc(Cl)c1,-4.5,3.7,-86.8,nt,44.7*
Cc1noc(C)c1S(=O)(=O)Nc1ccc2c(c1)CC(=O)N([C@@H](C)CO)C[C@H](C)[C@@H](CN(C)S(C)(=O)=O)O2,nt,nt,2.5[16.7 µM],-4.3,-2.3
COc1ccc2c3c([nH]c2c1)[C@@H](CO)N(Cc1ccccc1)CC31CCN(C(=O)Nc2cccc(F)c2)CC1,nt,nt,0.7[16.7 µM],-0.4,-33.5
CCOc1cc(/C=N/Nc2cccc(C(=O)O)c2)ccc1OC(=O)c1ccccc1,-13.5,-90.6,64.8*,-0.6,-3.0
CC1Sc2ccc(C(=O)Nc3ncccc3O)cc2NC1=O (stereo unspecified),-2.2,37.7,-62.0,-3.0,16.5
O=C(CSc1nnnn1-c1ccc(Cl)cc1)NC(=O)Nc1ccc2c(c1)OCCO2,38.4*,75.6,-58.9,nt,3.0
CC(C)(C)n1nnnc1C(c1cccc(C#N)c1)N1CCCCCC1 (stereo unspecified),12.6,-0.6,93.9*,nt,nt
Cn1c(-c2ccccc2)c[n+]2c1-c1ccccc1C2,7.5,-6.8,56.7*,2.3,4.6
CN(C)c1ccc(/C=C/c2ccncc2)cc1,43.5*,60.3,-136.2,nt,nt
C[C@@H]1CN([C@H](C)CO)C(=O)c2cc(NC(=O)CCN3CCOCC3)ccc2O[C@@H]1CN(C)C(=O)Nc1cccc2ccccc12,nt,nt,5.9[16.7 µM],-2.4,20.0
Cc1nc(-c2cc(-c3nc(-c4ccc(C(F)(F)F)cc4)no3)no2)cs1,0.5,-2.6,-1.0,nt,-1.2
C[C@H](CO)N1C[C@H](C)[C@@H](CN(C)S(=O)(=O)c2ccc(Cl)cc2)Oc2c(NC(=O)c3cnccn3)cccc2C1=O,nt,nt,16.5[16.7 µM],-0.8,12.0
CCC(=O)Nc1ccc2c(c1)C(=O)N(C)[C@H]1CC[C@H](CC(=O)Nc3cccc(F)c3)O[C@@H]1CO2,nt,nt,7.7[16.7 µM],0.4,-10.8
Cn1ncc(Cl)c1C(=O)Nc1nc2ccc(Cl)cc2s1,0.2,14.1,-30.5,0.6,-6.1
O=C(C[C@@H]1CC[C@@H]2[C@H](COC[C@H](O)CN2C(=O)c2ccc3c(c2)OCO3)O1)NCCN1CCCCC1,nt,nt,-4.8[16.7 µM],1.5,8.1
CC(C)CCC(O)(c1ccccc1)C(CN1CCOCC1)c1ccccc1 (stereo unspecified),-1.8,-3.9,34.8,-2.0,7.9
COc1ccc(NC(=O)C2(c3ccc(NC(=O)c4ccc(OC)cc4)cc3)CCCC2)cc1,nt,3.4,3.9,nt,97.7*
Cc1[nH]c2ccccc2c1C(=O)CSc1nc2cc(S(=O)(=O)N3CCCCC3)ccc2o1,-9.5,-19.4,65.2*,nt,nt
C[C@@H]1CN([C@@H](C)CO)C(=O)Cc2cc(NC(=O)CCN3CCOCC3)ccc2O[C@H]1CN(C)CC1CCCCC1,nt,nt,-19.6[16.7 µM],-0.3,11.2
SMILES,Wnt act,MITF TRPM1 HTS,HIV Env fusion,F508del corr,GSIS activator
CCOC(=O)C1CCCN(C(=O)c2ccc3c(c2)C(C)(C)CCC3(C)C)CC1 (stereo unspecified),nt,nt,59.9*,-2.2,-43.9
C[C@@H]1CN([C@@H](C)CO)C(=O)c2cc(N(C)C)ccc2O[C@@H]1CN(C)Cc1ccc(C(=O)O)cc1,nt,nt,2.2[16.7 µM],-3.5,23.9
O=C(O)c1cccc(N/N=C/C2=C(Cl)c3cc(Cl)ccc3SC2)c1,39.8*,36.1,-117.9,-3.2,-20.0
Cc1noc(C)c1S(=O)(=O)N(C)C[C@@H]1Oc2ccc(NC(=O)Nc3ccccc3)cc2CC(=O)N([C@H](C)CO)C[C@H]1C,nt,nt,-8.1[16.7 µM],1.4,1.7
COc1ccc(-c2noc(CCCC(=O)Nc3cccnc3)n2)cc1OC,1.3,-11.2,0.5,0.7,nt
O=C1c2ccccc2NC(c2ccc(-c3ccc(F)cc3)o2)N1O (stereo unspecified),?,71.2,-63.3,0.6,-8.4
CCN1[C@@H]2c3ccc(-c4ccccc4OC)c(=O)n3C[C@@H]2[C@@H](CO)[C@@H]1C(=O)NCC1CC1,nt,nt,nt,2.3,0.8
O=[N+]([O-])c1cc(/C=N/N2CCN(c3ccccc3)CC2)ccc1Cl,-0.2,63.8,nt,-0.3,-3.3
CC(C)(O)C(=O)N/N=C\c1ccc(OC/C=C/c2ccccc2)cc1,12.7,104.5*,-16.2,1.4,19.1
COC(=O)c1ccc(COC(=O)c2ccc(C)c(S(=O)(=O)N3CCCCC3)c2)cc1,9.2,96.2*,-14.6,-3.5,6.7
O=[N+]([O-])c1c(Nc2cccc(O)c2)cc(Cl)c2nonc12,-18.1,nt,-111.3,-17.5,97.3*
O=C(C[C@@H]1C=C[C@@H](NC(=O)C2CCC2)[C@H](CO)O1)NCc1ccncc1,nt,nt,-6.6[16.7 µM],2.1,3.3
CCCCOC(=O)Nc1ccc(N2CCCCC2)cc1,73.7*,nt,-282.0,nt,nt
c1ccc(-c2nc3nc4ccccc4nc3n2Cc2ccco2)cc1,44.0*,34.1,-151.2,nt,nt
Clc1cccc(Cc2c(-c3ccco3)nc3c4ccccc4ccn23)c1,-24.7,nt,6.8,3.5,nt
N#Cc1c(F)cccc1N1CCC(C#N)CC1,-2.2,-13.9,64.0*,-0.3,nt
CCOCCCNC(=O)C(c1ccc(Cl)cc1)N1CCN(c2ccccc2)CC1 (stereo unspecified),-1.7,nt,-19.6,0.8,nt
Cn1c(=O)c(=O)n(C)c2cc(S(=O)(=O)N3CCN(c4ccc(F)cc4)CC3)ccc21,-2.9,-18.6,13.1,nt,50.9*
O=C(NC1CCCC1)[C@H]1[C@H](CO)[C@H]2Cn3c(cccc3=O)[C@@H]1N2CC1CCCC1,nt,nt,nt,-0.9,16.2
COc1ccc(NC(=O)N(C)C[C@H]2Oc3c(NC(=O)c4ccc(-c5nccs5)cc4)cccc3C(=O)N([C@@H](C)CO)C[C@H]2C)cc1,nt,nt,-168.9[16.7 µM],3.9,-10.2
C[C@H]1CN([C@@H](C)CO)C(=O)c2c(c3ccccc3n2C)-c2ccccc2CO[C@H]1CN(C)C(=O)CCC(F)(F)F,nt,nt,63.5*[16.7 µM],1.9,7.0
O=C1c2ccccc2NC(c2ccc(-c3cccc([N+](=O)[O-])c3)o2)N1O (stereo unspecified),0.6,1.8,57.6*,nt,-15.4
O=C(NC1CCC1)[C@@H]1[C@@H](CO)[C@@H]2Cn3c(cccc3=O)[C@@H]2N1CCc1ccccc1,nt,nt,23.2[16.7 µM],nt,27.0
Cc1ccccc1-n1nc2c(c1NC(=O)c1cc3ccccc3oc1=O)CS(=O)(=O)C2,nt,nt,-6.0,nt,53.8*
O=C1CSC(c2cccnc2)N1Cc1ccc(Cl)cc1 (stereo unspecified),35.3*,10.4,9.0,1.7,-2.1
COc1cc(C(=O)Nc2ccc(NC(=O)C3CC3)nc2)cc(OC)c1OC,60.6*,1.6,12.2,nt,nt
CC(=O)N(C)C[C@H]1Oc2cc(C#CCN(C)C)ccc2S(=O)(=O)N([C@H](C)CO)C[C@@H]1C,nt,nt,4.1[16.7 µM],0.9,9.9
COCCn1c(-c2ccc3ccccc3c2)nc2c1c(=O)[nH]c(=O)n2CC(C)C,2.0,-12.2,9.2,0.1,47.9*
CCCNC(=O)C[C@@H]1C[C@@H]2c3cc(NC(=O)Cc4ccncc4)ccc3O[C@@H]2[C@@H](CO)O1,nt,nt,93.3*[16.7 µM],-1.7,-4.0
